Source: ChEMBL document CHEMBL4513141, “CO-ADD screening of NIH (USA) - Clinical Collection” (2021)
Potency and affinity values are given separately.

Columns and labels:
Staphylococcus aureus = settings: Concentration 20 uM; ASSAY_TEST Inhibition of Bacterial Growth; detection method Absorption (OD600); MEDIA CAMHB; plate type 384well; NBS; CORNING #3640; time 18 hr
Escherichia coli = settings: Concentration 20 uM; ASSAY_TEST Inhibition of Bacterial Growth; detection method Absorption (OD600); MEDIA CAMHB; plate type 384well; NBS; CORNING #3640; time 18 hr

Structure (SMILES): CN(C)CCc1c[nH]c2ccc(Cn3cncn3)cc12.O=C(O)c1ccccc1 [RIZATRIPTAN BENZOATE]
- Inhibition (Staphylococcus aureus): 12.43%
- Inhibition (Escherichia coli): -5.47%

Structure (SMILES): Cc1ccc(-c2nc3ccc(C)cn3c2CC(=O)N(C)C)cc1.Cc1ccc(-c2nc3ccc(C)cn3c2CC(=O)N(C)C)cc1.O=C(O)C(O)C(O)C(=O)O [ZOLPIDEM TARTRATE]
- Inhibition (Staphylococcus aureus): 4.54%
- Inhibition (Escherichia coli): -2.63%

Structure (SMILES): Fc1ccc([C@@H]2CCNC[C@H]2COc2ccc3c(c2)OCO3)cc1.O=C(O)/C=C\C(=O)O
- Inhibition (Staphylococcus aureus): 0.49%
- Inhibition (Escherichia coli): 6.75%

Structure (SMILES): CNCC(O)c1ccc(O)cc1 (configuration not stated) [OXEDRINE]
- Inhibition (Staphylococcus aureus): -16.09%
- Inhibition (Escherichia coli): 6.6%

Structure (SMILES): CC1CCC[C@H](O)CCCCCc2cc(O)cc(O)c2C(=O)O1 (some centres not stated)
- Inhibition (Staphylococcus aureus): 10.2%
- Inhibition (Escherichia coli): 1.45%

Structure (SMILES): C[C@]12CCC(=O)C=C1CC[C@@H]1[C@@H]2CC[C@@]2(C)[C@H]1CC[C@]2(C)O [METHYLTESTOSTERONE]
- Inhibition (Staphylococcus aureus): 7.28%
- Inhibition (Escherichia coli): 3.56%

Structure (SMILES): Cl.O.Oc1cc2c(cc1O)[C@H]1c3ccccc3CN[C@@H]1CC2
- Inhibition (Staphylococcus aureus): 11.17%
- Inhibition (Escherichia coli): 6.66%

Structure (SMILES): CC(C)[C@]12O[C@H]1[C@@H]1O[C@]13[C@]1(O[C@H]1C[C@H]1C4=C(CC[C@@]13C)C(=O)OC4)[C@@H]2O [TRIPTOLIDE]
- Inhibition (Staphylococcus aureus): 14.16%
- Inhibition (Escherichia coli): -9.75%

Structure (SMILES): CC(C(=O)O)c1ccc(-c2ccccc2)c(F)c1 (configuration not stated) [FLURBIPROFEN]
- Inhibition (Staphylococcus aureus): 10.54%
- Inhibition (Escherichia coli): -5.67%

Structure (SMILES): C[C@]12CC[C@H](O)CC1=CC[C@@H]1[C@@H]2CC[C@]2(C)C(=O)CC[C@@H]12 [PRASTERONE]
- Inhibition (Staphylococcus aureus): 13.56%
- Inhibition (Escherichia coli): 2.6%

Structure (SMILES): C[C@]12CC[C@H]3[C@@H](CCC4=CC(=O)CC[C@@H]43)[C@@H]1CC[C@@H]2O [NANDROLONE]
- Inhibition (Staphylococcus aureus): -0.13%
- Inhibition (Escherichia coli): 1.44%

Structure (SMILES): CCCC(C)(COC(N)=O)COC(=O)NC(C)C (configuration not stated) [CARISOPRODOL]
- Inhibition (Staphylococcus aureus): -20.34%
- Inhibition (Escherichia coli): 4.18%

Structure (SMILES): CCC(COC(=O)c1cc(OC)c(OC)c(OC)c1)(c1ccccc1)N(C)C.O=C(O)/C=C\C(=O)O (configuration not stated)
- Inhibition (Staphylococcus aureus): 4.02%
- Inhibition (Escherichia coli): 7.24%

Structure (SMILES): CC(C)NCC(O)c1ccc(O)c(O)c1.Cl (configuration not stated) [ISOPROTERENOL HYDROCHLORIDE]
- Inhibition (Staphylococcus aureus): 7.54%
- Inhibition (Escherichia coli): -1.63%

Structure (SMILES): Brc1c(NC2=NCCN2)ccc2nccnc12 [BRIMONIDINE]
- Inhibition (Staphylococcus aureus): 7.02%
- Inhibition (Escherichia coli): -2.73%

Structure (SMILES): CNC(=O)Oc1ccc2c(c1)[C@]1(C)CCN(C)C1N2C.CNC(=O)Oc1ccc2c(c1)[C@]1(C)CCN(C)C1N2C.O=S(=O)(O)O (some centres not stated)
- Inhibition (Staphylococcus aureus): 12.91%
- Inhibition (Escherichia coli): -3.79%

Structure (SMILES): Cl.c1ccc2c(CC3=NCCN3)cccc2c1 [NAPHAZOLINE HYDROCHLORIDE]
- Inhibition (Staphylococcus aureus): 21.19%
- Inhibition (Escherichia coli): 2.28%

Structure (SMILES): NC1=NC(=O)C(c2ccccc2)O1 (configuration not stated) [PEMOLINE]
- Inhibition (Staphylococcus aureus): 13.44%
- Inhibition (Escherichia coli): 0.76%

Structure (SMILES): C[C@]12CCC(=O)C[C@@H]1CC[C@@H]1[C@@H]2CC[C@@]2(C)[C@H]1CC[C@]2(C)O [MESTANOLONE]
- Inhibition (Staphylococcus aureus): -23.2%
- Inhibition (Escherichia coli): 5.51%

Structure (SMILES): Cl.Cl.OCCN1CCN(CCCN2c3ccccc3Sc3ccc(C(F)(F)F)cc32)CC1 [FLUPHENAZINE HYDROCHLORIDE]
- Inhibition (Staphylococcus aureus): 12.42%
- Inhibition (Escherichia coli): -6.08%

Structure (SMILES): Br.COc1ccc2c3c1O[C@H]1C[C@@H](O)C=C[C@@]31CCN(C)C2 [GALANTAMINE HYDROBROMIDE]
- Inhibition (Staphylococcus aureus): 13.66%
- Inhibition (Escherichia coli): 3.62%

Structure (SMILES): Cc1ccnc2c1NC(=O)c1cccnc1N2C1CC1 [NEVIRAPINE]
- Inhibition (Staphylococcus aureus): 12.92%
- Inhibition (Escherichia coli): -0.52%

Structure (SMILES): Cc1nnc2n1-c1ccc(Cl)cc1C(c1ccccc1)=NC2 [ALPRAZOLAM]
- Inhibition (Staphylococcus aureus): 16.72%
- Inhibition (Escherichia coli): 0.08%

Structure (SMILES): Cl.O[C@@H]1CCCC[C@H]1N1CCC(c2ccccc2)CC1
- Inhibition (Staphylococcus aureus): 14.8%
- Inhibition (Escherichia coli): 1.48%

Structure (SMILES): N=C(NCc1ccc(Cl)cc1)SCCCc1c[nH]cn1 [CLOBENPROPIT]
- Inhibition (Staphylococcus aureus): -4.61%
- Inhibition (Escherichia coli): -3.53%

Structure (SMILES): CNCCC(Oc1ccc(C(F)(F)F)cc1)c1ccccc1.Cl (configuration not stated) [FLUOXETINE HYDROCHLORIDE]
- Inhibition (Staphylococcus aureus): 15.46%
- Inhibition (Escherichia coli): 2.53%

Structure (SMILES): Nc1nc2ccc(Cl)cc2c2nc(-c3ccco3)nn12 [CGS-15943]
- Inhibition (Staphylococcus aureus): 11.02%
- Inhibition (Escherichia coli): 5.2%

Structure (SMILES): C[N+]1(CCC(C(N)=O)(c2ccccc2)c2ccccc2)CCCCC1.[Br-] [FENPIVERINIUM BROMIDE]
- Inhibition (Staphylococcus aureus): 4.81%
- Inhibition (Escherichia coli): -0.64%

Structure (SMILES): CN(C)CCc1c[nH]c2ccc(C[C@H]3COC(=O)N3)cc12 [ZOLMITRIPTAN]
- Inhibition (Staphylococcus aureus): 3.79%
- Inhibition (Escherichia coli): 7.38%

Structure (SMILES): Cl.Oc1ccc2c3c1OC1C(O)CC[C@@]4(O)[C@@H](C2)N(CC2CCC2)CC[C@]314 (some centres not stated)
- Inhibition (Staphylococcus aureus): 18.7%
- Inhibition (Escherichia coli): -2.31%

Structure (SMILES): CCOC(=O)c1cncn1[C@H](C)c1ccccc1 [ETOMIDATE]
- Inhibition (Staphylococcus aureus): 11.17%
- Inhibition (Escherichia coli): 2.26%

Structure (SMILES): NC(=O)OCCCc1ccccc1 [PHENPROBAMATE]
- Inhibition (Staphylococcus aureus): 11.43%
- Inhibition (Escherichia coli): 2.85%

Structure (SMILES): C=C1C[C@@H]2[C@H](CC[C@]3(C)C(=O)CC[C@@H]23)[C@@]2(C)C=CC(=O)C=C12 [EXEMESTANE]
- Inhibition (Staphylococcus aureus): 13.66%
- Inhibition (Escherichia coli): -6.95%

Structure (SMILES): CC(=O)OCC[N+](C)(C)C.[Cl-] [ACETYLCHOLINE CHLORIDE]
- Inhibition (Staphylococcus aureus): 11.31%
- Inhibition (Escherichia coli): 4.11%

Structure (SMILES): CN1C(=O)COc2c(C(=O)NC3CN4CCC3CC4)cc(Cl)cc21.Cl (configuration not stated)
- Inhibition (Staphylococcus aureus): 14.32%
- Inhibition (Escherichia coli): 3.95%

Structure (SMILES): O=C(O)CCCc1ccc(N(CCCl)CCCl)cc1 [CHLORAMBUCIL]
- Inhibition (Staphylococcus aureus): 7.69%
- Inhibition (Escherichia coli): 8.33%

Structure (SMILES): COC(=O)N1CCN(C(=O)Cc2ccc(Cl)c(Cl)c2)C(CN2CCCC2)C1.O=C(O)/C=C/C(=O)O (configuration not stated)
- Inhibition (Staphylococcus aureus): 12.27%
- Inhibition (Escherichia coli): 2.23%

Structure (SMILES): CC(C)C(=O)Nc1ccc([N+](=O)[O-])c(C(F)(F)F)c1 [FLUTAMIDE]
- Inhibition (Staphylococcus aureus): 10.52%
- Inhibition (Escherichia coli): 4.1%

Structure (SMILES): COc1cc(N)c(Cl)cc1C(=O)NC1CN2CCC1CC2.Cl.O (configuration not stated) [ZACOPRIDE HYDROCHLORIDE]
- Inhibition (Staphylococcus aureus): -3.02%
- Inhibition (Escherichia coli): 7.58%

Structure (SMILES): NCCc1ccccn1
- Inhibition (Staphylococcus aureus): 1.79%
- Inhibition (Escherichia coli): 8.78%

Structure (SMILES): CC(C)N(CCC(C(N)=O)(c1ccccc1)c1ccccn1)C(C)C.O=P(O)(O)O (configuration not stated) [DISOPYRAMIDE PHOSPHATE]
- Inhibition (Staphylococcus aureus): 5.5%
- Inhibition (Escherichia coli): -2.32%
